Measured values published in PubChem BioAssay (NCATS).
Values joined by “and” are separate entries in the source; they are usually repeats but may differ in a detail not shown here. Equal entries are not always repeated. Records with an inconclusive call do not appear. Values without a mark were called inactive. Active and inactive are the calls of the source. Calls come from the whole dose curve; as a rule, active = well fitted curve in the direction sought with a large enough effect; inconclusive = small, poorly fitted or top-dose-only effect, or another doubt; inactive = no such curve, though single readings can be large or run the other way.

Test: qHTS Assay for Identifying Gametocytocidal Compounds (AID 743244);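 for max response: actives lower the fluorescent signal which means gametocytes are killed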
Conditions: P. falciparum 3D7 stage III-V gametocytes, alamarBlue, 72 h; max response: hits give low values
Summary of the method: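 Viability read-out was resazurin reduction (alamarBlue, 24 h) measured at Ex 525/Em 598 nm. Beforehand, late-stage (III-V) 3D7 P. falciparum gametocytes at 20,000 cells/well were incubated with compound 72 h at 37C under 5% CO2.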
% is set by controls: 0 for no effect and ±100 for the full control effect; potency is the fitted concentration of half-maximal effect.

SMILES	max response	Potency
CCN(CC)CCOC(=O)C(C)(c1ccccc1)c1ccccc1	10.8%	
COc1ccc(CN2CCNCC2)c(OC)c1OC	-9.77%	
CCOC(=O)NC(C)(C)Cc1ccc(Cl)cc1	-1.19%	
COc1cc(CC(C)N)cc2c1OCO2 (centres undefined)	-6.22%	
CCC1(c2cnc[nH]2)Cc2ccccc2C1	-21.2%	
CC(C(O)c1ccccc1)N(C)CCOC(c1ccccc1)c1ccccc1 (centres undefined)		5.01 µM (active)
c1cc2c(c(N3CCNCC3)c1)OCCO2	-8.91%	
COc1cc(N)c(Cl)cc1C(=O)NC1CN2CCC1CC2 (centres undefined)	-2.64%	
CCOC(=O)c1cncn1C(C)c1ccccc1 (centres undefined)	-8.82%	
CC1=C2[C@H]3OC(=O)[C@@H](C)[C@@H]3CC[C@@]2(C)C=CC1=O	4.47%	
CC(Cc1ccc2c(c1)OCO2)NO (centres undefined)	-6.74%	
CCC(=O)OC1(c2ccccc2)CCN(C)CC1	-1.1%	
C[N+](C)(C)CCOC(=O)C(O)(c1ccccc1)c1ccccc1	-1.74%	
C[C@@H]1CN(C2CCC(C#N)(c3ccc(F)cc3)CC2)CC[C@]1(C(=O)O)c1ccccc1 (some centres undefined)	-3.29%	
C[C@@H]1CC[C@H]2[C@@H](C)C(=O)O[C@@H]3O[C@@]4(C)CC[C@@H]1[C@]32OO4		0.132 µM (active)
COc1cc(CC(C)N)c(OC)cc1Br (centres undefined)	-17.7% and 14.6%	
CCC1(c2cccc(O)c2)CCCCN(C)C1 (centres undefined)	11.4%	

SMILES	max response	Potency
COc1ccc2c3c1O[C@H]1[C@@H](O)C=C[C@H]4[C@@H](C2)N(C)CC[C@@]341	7.49%	
CC(Cc1ccccc1)NCc1ccccc1Cl (centres undefined)	9%	
Cc1ncc2n1-c1ccc(Cl)cc1C(c1ccccc1F)=NC2	-2.43%	
O=C(O)Cc1ccccc1	-12.8%	
OC(O)C(Cl)(Cl)Cl	-5.08%	
COc1ccc(OC)c(CC(C)N)c1 (centres undefined)	-18.6%	
CNC(=O)NC(O)C(Cl)(Cl)Cl (centres undefined)	8.2%	
CCN(Cc1ccc(Cl)nc1)/C(=C/[N+](=O)[O-])NC	8.58%	
O=C(O)CCCCCCNC1c2ccccc2CCc2ccccc21	-6.01%	
CN(C)CCc1c[nH]c2ccccc12	16.8%	
CNC(C)Cc1ccc2c(c1)OCO2 (centres undefined)	-4.91%	
Cc1c(C)c2c(c(C)c1OC(=O)CCC(=O)OCCO)CC[C@@](C)(CCC[C@H](C)CCC[C@H](C)CCCC(C)C)O2	-0.873%	
O=C(Nc1ccc(Cl)cc1)Nc1ccc(Cl)c(C(F)(F)F)c1		12.6 µM (active)
C[N+]1(CCC(C(N)=O)(c2ccccc2)c2ccccc2)CCCCC1	-5.02%	
CCN(CC)CCCN(c1ccccc1)C1Cc2ccccc2C1		8.91 µM (active)
O=C(N[C@@H]1N=C(c2ccccc2F)c2cccc3c2N(CC3)C1=O)c1cc2ccccc2[nH]1	-8.36%	
CC(C)(C)OC(=O)c1ncn2c1[C@@H]1CCCN1C(=O)c1c(Br)cccc1-2	3.06%	
